About 20,000 (21%) of roughly 96,000 compounds were called active. Not all results are given here. A number with no mark means an inactive call.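 Rule for the calls: active = CYP2C19 inhibition above a set limit at 5 µM in the primary screen (cut at about 50% in these data); inactive = the rest.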
What follows are molecules tested against Cytochrome P450 2C19 (Homo sapiens) (UniProt P33261) (assay: blockers of cytochrome P450 2C19 activity – biochemical, luminescence, ADME assay, primary screen (AID 778;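 note: plate controls were negative control wells for no effect and 2.5 mM tranylcypromine positive control for full effect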)). Conditions: CYP2C19 Supersomes, luciferin-H EGE luminescence, 30 min; at 5 µM; hits give high values.
Sequence of Cytochrome P450 2C19 (Homo sapiens) (P33261 whole entry, looked up): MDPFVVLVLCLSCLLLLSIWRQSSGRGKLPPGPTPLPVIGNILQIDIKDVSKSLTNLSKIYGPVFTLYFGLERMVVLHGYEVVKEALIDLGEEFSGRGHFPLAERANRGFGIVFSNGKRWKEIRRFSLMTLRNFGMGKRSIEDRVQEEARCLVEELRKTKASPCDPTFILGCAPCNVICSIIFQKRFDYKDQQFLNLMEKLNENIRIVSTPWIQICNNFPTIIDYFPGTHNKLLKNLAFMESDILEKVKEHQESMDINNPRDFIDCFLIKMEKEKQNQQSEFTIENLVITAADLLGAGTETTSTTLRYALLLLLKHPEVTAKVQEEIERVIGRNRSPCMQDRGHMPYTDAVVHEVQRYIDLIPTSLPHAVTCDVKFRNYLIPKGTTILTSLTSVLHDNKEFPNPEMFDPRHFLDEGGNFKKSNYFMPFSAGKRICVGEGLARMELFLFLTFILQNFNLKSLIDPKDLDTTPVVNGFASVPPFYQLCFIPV

SMILES | inhibition
CC(C)C(NC(=O)OCc1ccccc1)C(=O)OCC(=O)N1C(C)CCCC1C (centres undefined) | 40.3%
Cc1nn(-c2ccccc2)c(CC(C)(C)C(=O)O)c1C(=O)O | 7.2%
CCN1C(=O)C(CC(=O)Nc2cc(C)ccc2C)SC1=Nc1ccc(S(N)(=O)=O)cc1 (centres undefined) | 17.6%
CN1C2CCC1/C(=C\c1ccccc1Cl)C(=O)/C2=C\c1ccccc1Cl | -12.1%
CCOC(=O)N1CCN(S(=O)(=O)c2cc(Br)cc3c2N(C(=O)C2CC2)CC3)CC1 | 30.1%
COc1ccccc1-c1nnc(SCC(=O)Nc2cc(C)on2)o1 | -7.2%
CC(C)CC(=O)N/C(N)=N/c1nc2ccccc2s1 | 36.7%
O=C1c2ccccc2S(=O)(=O)N1CC(O)Cn1c2ccccc2c2ccccc21 (centres undefined) | 73.4% (active)
Cc1ccc(C(C(=O)NC2CCCCC2)N(C(=O)c2csnn2)C2CC2)o1 (centres undefined) | 50% (active)
CCOC(=O)c1cc2occc2n1CC(=O)N1CCN(C(=O)c2ccco2)CC1 | -4%
COc1ccccc1N1CCN(CCCCOc2ccc(F)cc2)CC1 | 13.1%
Cc1nnc(SCC(N)=O)n1CC1CCCO1 (centres undefined) | 8%
NC(=O)c1nsc(C(=O)N(CC(=O)NCc2ccc(F)cc2)Cc2ccco2)c1N | 21.3%
COc1ccc(CCNC(=O)CN2CCC(n3nnc4cc(F)ccc43)CC2)cc1OC | 22.7%
CCN1CCN(c2ccc([N+](=O)[O-])cc2C(=O)c2ccc(Cl)cc2)CC1 | 5.8%
CCOC(=O)c1c(C)nc(-c2ccccc2)nc1NC(=O)C(C)C | 37.3%
CCCCOc1ccc(CSC(=N)N)cc1[N+](=O)[O-] | 16.6%
Cc1occc1C(=O)Nc1nnc(-c2ccncc2)s1 | 98.1% (active)
O=C(COC(=O)C12CC3CC(CC(C3)C1)C2)NCc1ccco1 | 35.7%
CCOC(=O)c1c(C2CC2)csc1NC(=O)CSCc1c(C)noc1C | 64% (active)
CCCCCCCC(=O)NC(Nc1ccccc1OC)C(Cl)(Cl)Cl (centres undefined) | 3.6%
c1ccc(-c2cn3cccnc3n2)cc1 | 1.9%
CNC(=S)NNC(=O)c1sccc1OCc1ccccc1 | 20.4%
Cc1nc(SCC(=O)N2CCc3ccccc3C2)c2c(C)c(C)sc2n1 | 20%
Cc1cccc(CSc2nnc(NC(=O)CSc3nnc(C)s3)s2)c1 | 20.2%

SMILES | inhibition
CCOC(=O)N1CCN(C(=O)CSc2ccc(Cl)cc2)CC1 | 71.6% (active)
O=C(CCCCCn1c(=O)[nH]c2ccccc2c1=O)NCCc1c[nH]c2ccccc12 | 71.7% (active)
N#CC1=C(SCc2ccccc2)NC(=O)C(C#N)C12CCCC2 (centres undefined) | 63.9% (active)
COc1cc(NS(=O)(=O)c2ccc(N=Cc3c(C)[nH]n(-c4ccccc4)c3=O)cc2)nc(OC)n1 | -18%
COc1ccc(N2C(=O)C3CCCN3C2c2cc(OC)c(OC)cc2OC)cc1 (centres undefined) | -12.2%
Cc1ccc(Cc2c(C)nc3nc(SCC(=O)NCCN4CCOCC4)nn3c2C)cc1 | -3.1%
CC(=O)Nc1cc2ccc(OC(C)=O)cc2oc1=O | 8%
O=C1CCCC2=C1C(c1ccccc1)n1c(s/c(=C/c3cccc(F)c3)c1=O)=N2 (centres undefined) | 34.6%
Fc1ccc(Cn2nnnc2C(c2cccs2)N2CCCCCC2)cc1 (centres undefined) | 96% (active)
CCOc1ccc(-c2nnn(CC(=O)N3CCN(c4ccc(F)cc4)CC3)n2)cc1OCC | 18.2%
COc1cc2ccccc2cc1C(=O)Nc1ccc(S(=O)(=O)Nc2cc(C)on2)cc1 | -10.1%
Cc1noc(C)c1C(=O)Nc1ccccn1 | 14.4%
CCSC1=C(C#N)C(=O)n2c1cc1c2CCCC1 | 10.1%
COc1ccc(C(=O)Nc2nc(-c3ccc(S(=O)(=O)N4CCOCC4)cc3)cs2)cc1 | 14.6%
CC1CCCCN1CC(=O)NCc1ccc2c(c1)OCO2 (centres undefined) | 69.6% (active)
CC1=CC(C)(C)NC(=S)N1c1ccccc1 | 58.1% (active)
CCOc1c2ccc(C(=O)NCc3ccc4c(c3)OCO4)cc2nn1C | 31.5%
COc1ccc(C)cc1S(=O)(=O)NCCc1ccccc1 | 54.1% (active)
C=CCn1c(SCC(=O)Nc2nc3ccccc3s2)nnc1-c1ccccc1O | 54.6% (active)
Cc1ccc(S(=O)(=O)NC(=O)N2CCCC(C)(C)C2)cc1 | -4.4%
COCCn1c(=O)[nH]c2cc(C(=O)NCc3cccnc3)ccc2c1=O | 3.1%
COc1ccc(OC)c(Nc2nc(-c3ccc(O)c(O)c3)cs2)c1 | 27.6%
COc1cc(/C=N/NC(=O)Nc2ccccc2)ccc1OCCOc1ccccc1C | 4.8%
CCN(CC)S(=O)(=O)c1ccc(N(C)Cc2ccc(C(F)(F)F)cc2)nc1 | 85.1% (active)
CC(=O)Nc1ccc(C(=O)CSc2nnc(Cc3ccccc3)o2)cc1 | 16.6%

SMILES | inhibition
O=S(=O)(c1ccc(F)cc1)n1ccc(-c2cnc(-c3ccccc3)s2)n1 | 13.6%
COc1ccccc1C(=O)NN1C(=O)C2C3C=CC(O3)C2C1=O (centres undefined) | -6.1%
NC(=O)CSC1=Nc2ccccc2C2=NC(CCC(=O)NCc3ccc(F)cc3)C(=O)N12 (centres undefined) | 47.9%
CCOC(=O)c1cnn(Cc2ccccc2Cl)c1N | 30.5%
CN(C)c1cc(N)c2ccccc2n1 (tested in a mixture with another compound) | -9.5%
Cc1ccc2nc(SCc3nnc(-c4ccccc4[N+](=O)[O-])o3)c(C#N)cc2c1 | 17.1%
COCc1cc(=O)[nH]c2cc(NC(=O)C(F)(F)F)c(C)cc12 | 0.8%
Cc1c(Nc2cc(N3CCCC(C)C3)c3nonc3c2[N+](=O)[O-])c(=O)n(-c2ccccc2)n1C (centres undefined) | 19.5%
O=c1c2c(nc3n1CCCCC3)sc1c(O)cccc12 | 72.2% (active)
CCOC(=O)Nc1ccccc1N1C(=O)c2ccccc2C1=O | 1.6%
N#Cc1ccc(Oc2cc(C(F)(F)F)nc(-c3ccccn3)n2)cc1 | 6.7%
CCSc1nc(-c2ccc(OC)cc2)cc(-c2ccc(OC)cc2)c1C#N | 32.3%
CCC(c1nnnn1Cc1ccco1)N(Cc1cc2cc(OC)ccc2[nH]c1=O)C1CCCCC1 (centres undefined) | 53.6% (active)
COc1ccc(-n2c(Cc3cccn3C)nnc2SCC(=O)Nc2cc(C)cc(C)c2)cc1 | 20.6%
COc1ccccc1Nc1ncc(C(C)=O)c(C)n1 | 1.3%
O=S(=O)(NCc1cccnc1)c1ccc(Cl)nc1 | 13.3%
COc1ccc(OCC(=O)NCCc2ccc(S(N)(=O)=O)cc2)cc1 | 19.4%
Cc1cc(C)c2c(n1)nn1c(-n3ccnc3)cc(C)nc21 | 4.7%
Cn1c(C(=O)NCCCN2CCN(c3cccc(Cl)c3)CC2)cc2c(=O)n(C)c3ccccc3c21 | 18%
O=C(CSc1ncnc2c1cnn2CCc1ccccc1)Nc1ccc(F)cc1 | 7.1%
CC(=O)c1cccc(NC(=O)c2ccncc2)c1 | 74.6% (active)
Cc1nn(CCOc2ccccc2)c(=O)n1-c1ccccc1F | 53.1% (active)
Cc1nnc(SCC(=O)N(C(C)C)C(C)C)nc1C | 22.9%
O=CN1CCN(C2CC(=O)N(c3ccc4c(c3)OCO4)C2=O)CC1 (centres undefined) | -12%
O=C(Nc1ccc(-c2nnc(-c3ccccc3)o2)cc1)C1CCCO1 (centres undefined) | 17.1%

SMILES | inhibition
O=C(CN1CCSCC1)N/N=C/c1ccc(F)cc1 | 16.6%
O=C1CSC(c2ccccc2)N1c1nc(-c2ccc(Cl)cc2Cl)cs1 (centres undefined) | -2.8%
CC1(C)NC(=O)N(CCOc2cccc(Oc3ccccc3)c2)C1=O | 42.5%
O=C(/C=C/c1cccs1)c1cc(Cl)ccc1OC(=O)N1CCOCC1 | 90.6% (active)
O=C(Nc1nc(-c2ccncc2)cs1)C1COc2ccccc2O1 (centres undefined) | 96.4% (active)
O=C(Nc1ccc2c(c1)CCC2)c1cccc(S(=O)(=O)N2CCN(c3ccc(F)cc3)CC2)c1 | 26%
O=C(CC12CC3CC(CC(C3)C1)C2)Nc1ccc2c(c1)COC2=O | 12.8%
Cc1ccc(S(=O)(=O)NCC(=O)OCC(=O)N2CCc3ccccc32)cc1 | -3.8%
CCC1C(C#N)=C(SC)NC2=C1C(=O)CC(C)(C)C2 (centres undefined) | 12.7%
CCn1c(SCC(=O)Nc2cc(C)ccc2C)nnc1-c1cnccn1 | 71.7% (active)
O=C(O)C1CC=C(Cl)CC1C(=O)NCc1ccccc1 (centres undefined) | 2.3%
O=c1c2ccccc2nc2n1C1(CCCCC1)Cc1ccccc1-2 | 74.3% (active)
CCN(CC)P(=O)(C(NC(=O)OC)C(F)(F)C(F)(F)C(F)(F)C(F)F)N(CC)CC (centres undefined) | 10%
N=C(N)SCc1cccc2ccccc12 | -3.6%
COC(=O)CSC1=C(C#N)C(c2ccccc2OC)C(C(=O)OC)C(=O)N1 (centres undefined) | 55.4% (active)
O=C(CN1CCOCC1)Nc1c(-c2ccccc2)c2cc(Br)ccc2[nH]c1=O | 4.9%
O=C(Nc1nncs1)c1ccccc1NS(=O)(=O)c1cccs1 | 46.2%
CC(C)C[C@H](NC(=O)NCCc1ccc(Cl)cc1)C(=O)O | 2.7%
C#CCN1C(=O)C(O)(CC(=O)c2cc(OC)ccc2OC)c2ccccc21 (centres undefined) | 51.5% (active)
Cn1c(=O)c2c(ncn2CC(=O)N2CCN(c3ccccc3)CC2)n(C)c1=O | 4.9%
CCOC(=O)N1CCC(NC(=O)Cn2cc3c(n2)CCCCC3)CC1 | 1.5%
Cc1cccc(N(CC(O)CN(C)C)S(=O)(=O)c2ccccc2)c1 (centres undefined) | -5.2%
COc1ccc(-c2nnco2)cc1OC | 11.8%
O=C1c2ccccc2C(=O)c2c1cccc2N1CCN(CCO)CC1 | 1.4%

From PubChem BioAssay AID778 (Sanford-Burnham Center for Chemical Genomics, 2007)
